Many of the other results were omitted from the sample, so hits are more common in it than they were.
Lassa entry inh: qHTS for Inhibitors of binding or entry into cells for Lassa Virus; Lassa virus pseudotype entry inhibition, cell reporter; Potency, µM (titrated, usually from 37.9 µM), for the others: at the top dose activity change, negative = inhibition, hits mostly inhibitors; 300,000 compounds, 1.2% hits; AID 540256, 2011; calls by dose curve; tested in HEK293 cells; note: potency is the fitted concentration of half-maximal effect; % is set by controls: 0 for no effect and ±100 for the full control effect; nearly all actives have a fitted effect of over 50% in size
Shiga toxin inh: A qHTS for Small Molecule Inhibitors of Shiga Toxin. Vero cells, Shiga toxin protein synthesis inhibition reporter. inhibition, % at 38.7 µM. 290,000 compounds, 9.2% hits. AID 2315, 2010; in the data active = inhibition mostly above about 28%, no sharp cut-off; inactive = mostly below about 43%; note: 0% is about no effect
MARV entry inh: qHTS for inhibitors of binding or entry into cells for Marburg Virus | Marburg virus pseudotyped entry inhibition, cell reporter | Potency, µM (titrated, usually from 37.8 µM), inactives show at the top dose activity change, negative = inhibition, most hits filed as inhibitors | 300,000 compounds, 1.8% hits; calls by dose curve; tested in HEK293 cells; note: potency is the fitted concentration of half-maximal effect; % is set by controls: 0 for no effect and ±100 for the full control effect
Vaccinia Venus: qHTS for Stage-Specific Inhibitors of Vaccinia Orthopoxvirus: Venus Reporter Primary qHTS | Vaccinia virus Venus reporter expression, fluorescence | Potency, µM (top dose mostly 36.5 µM), without a hit: at the highest dose activity change, negative = inhibition, hits mostly inhibitors | 330,000 compounds, 0.46% hits | AID 720580, 2013; calls by dose curve; tested in A549 cells; note: potency is the fitted concentration of half-maximal effect; % is set by controls: 0 for no effect and ±100 for the full control effect; nearly all actives have a fitted effect of over 30% in size
Vaccinia mCherry: qHTS for Stage-Specific Inhibitors of Vaccinia Orthopoxvirus: mCherry Reporter Primary qHTS; Vaccinia virus mCherry reporter infection, fluorescence; Potency, µM (top dose mostly 36.5 µM), without a hit: top-dose activity change, negative = inhibition, actives largely listed as inhibitors; 310,000 compounds, 0.63% hits; AID 720579, 2013; calls by dose curve; tested in A549 cells; note: potency is the fitted concentration of half-maximal effect; % is set by controls: 0 for no effect and ±100 for the full control effect; nearly all actives have a fitted effect of over 35% in size
CHX counter: Cycloheximide Counterscreen for Small Molecule Inhibitors of Shiga Toxin. cell reporter, cycloheximide protein synthesis inhibition counterscreen. 300,000 compounds, 12% hits. max response, %; in the data active = max response mostly above about 13%, no sharp cut-off; inactive = mostly below about 14%; note: read at 38.3 µM for the half of the compounds with a filed dose; 0% is about no effect
The depositor's hits bear a star; i = inactive; ? = inconclusive; . = no result given; [ ] = dose if it differs, or a comment.

SMILES	Lassa entry inh	Shiga toxin inh	MARV entry inh	Vaccinia Venus	Vaccinia mCherry	CHX counter
COC(=O)c1ccc(NC(=O)c2ccccc2N(C)S(=O)(=O)c2ccccc2)cc1	?	8	-1%	-9%	-18%	16*
CSc1nsc(SCC(=O)Nc2ccc(Br)cn2)n1	18%	78*	?	?	.	28*
CSc1cccc(NC(=O)Nc2ccc(Cl)cc2)c1	-27%	28	-2%[46.1 µM]	-23%	.	12
CC1=Nc2ccccc2N=C(NC(=O)CN2CCN(c3ccc(F)cc3)CC2)C1c1ccccc1 (centres undefined)	14%	16	?	-5%	-3%	-2
O=C(CSc1ccc(-c2ccc(F)cc2)nn1)N1CCCc2ccccc21	?	9	?	-12%	-24%	7
Cn1c(/C=C/c2ccccc2)nc2ccccc21	.	-13	.	-20%	-2%	11
N#C/C(C(=O)N1CCOCC1)=C1\S[C@H](Cc2ccccc2)C(=O)N1c1ccccc1	.	.	20%	.	.	.
Cc1[nH]nc(NCCO)c1[N+](=O)[O-]	19%	-5	-11%	-5%	i	1
COc1ccc2[nH]c(=O)c(CNc3ccccc3)cc2c1	?	73*	26%	-17%	.	43*
Cc1c(C(=O)Nc2ccc(N3CCOCC3)cc2)oc2ccccc12	17%	97*	?	.	.	40*
Cc1ccc(-n2nnnc2SCC(=O)Nc2ccc3c(c2)OCCO3)cc1C	8%	9	?	-20%	.	7
Cn1ncnc1SCc1cn2cccnc2n1	?	-31	-5%[46.1 µM]	-6%	-7%	-2
Cc1oc2c(c1C(=O)O)C(=O)c1ccccc1C2=O	.	45	.	?	?	13
Cc1cccc(Nc2nnc(SCC(=O)NCC3CCCO3)s2)c1 (centres undefined)	13%	.	-26%	-3%	i	.
Nc1ncc(S(=O)(=O)NCc2ccc(F)cc2)cn1	-13%[46.1 µM]	.	.	-4%	-13%	.
N=c1c(C(=O)NCc2ccccc2)cc2c(=O)n3ccccc3nc2n1Cc1ccco1	-27%	-14	11µM*	-19%	-28%	-8
Cc1ccc(Cl)cc1N1CCN(C(=O)c2c(C)oc3ncnc(N4CCCCC4)c23)CC1	-24%[46.1 µM]	.	.	-14%	-22%	.
CCc1ccc(OCCNC(=O)c2cccs2)cc1	14%	53*	14%	-19%	-12%	41*
Cc1cnc(C(=O)NC(Cc2ccccc2)c2ccccc2)cn1 (centres undefined)	18%[46.1 µM]	-3	4%[46.1 µM]	-1%	i	2
CC(=O)c1ccc(NS(=O)(=O)c2cccc(C)c2)cc1	9%	89*	?	.	.	36*
COc1ccc(CNC(=O)COC(=O)c2cccs2)cc1	13%	47*	-13%[46.1 µM]	7%	12%	27*
C/C(=N\NC(=O)c1ccc(N2CCCC2=O)cc1)c1ccncc1	-10%[46.1 µM]	1	4%[46.1 µM]	-13%	i	-3
CC(=O)c1ccc(NC(=O)Nc2ncn(Cc3cccc(C)c3)n2)cc1	0.65µM*	22	8%	.	.	-3
CC(=O)OC[C@H]1O[C@H](C#Cc2ccccc2Cl)C=C[C@@H]1OC(C)=O	.	.	-1%[14.2 µM]	.	.	.
c1ccc2c(COn3nnc4ccccc43)cccc2c1	91%[14.3 µM]	87*	2%	-8%	-17%	54*
SMILES	Lassa entry inh	Shiga toxin inh	MARV entry inh	Vaccinia Venus	Vaccinia mCherry	CHX counter
CCN(CC)c1ccc(/C=N/NC(=O)c2ccco2)cc1	4.5µM*	53*	7.3µM*	-25%	-28%	49*
O=S(=O)(c1ccccc1)C1(C2CC(c3ccccc3)=NO2)CC(O)C1 (centres undefined)	.	15	.	14%	-4%	12*
C/C(=N\O)C(C)(C)Nc1ccc(Cl)cc1	18%[46.1 µM]	28	-4%[46.1 µM]	20%	-20%	1
NC(Cc1ccc(C(F)(F)F)cc1)c1csc(NC(=O)Nc2ccccc2Cc2ccccc2)n1 (centres undefined)	.	.	.	13µM*	11µM*	.
O=C(Cn1nnc2ccccc21)NCc1ccccc1	?	64*	?	-9%	.	60*
COc1ccc(S(=O)(=O)NCCc2csc(-c3cccnc3)n2)cc1	.	-2	-1%	0%	-4%	-5
O=C(/C=C/c1ccco1)Nc1ccc2nc3n(c(=O)c2c1)CCCC3	.	66*	.	.	.	52*
C[C@H]1CC[C@H]2C(=O)N(Cc3ccccc3)C[C@H](O)CN2[C@H]1c1cccc(Br)c1	14%[14.3 µM]	.	-5%[14.2 µM]	.	.	.
C=CCNc1oc(-c2ccc(OCC)cc2)nc1C#N	?	63*	11%	-18%	-23%	15*
NC(=O)c1ccc2[nH]ccc2c1	?	.	14%	.	.	.
O=c1ccnc(Nc2ccc([N+](=O)[O-])cc2)[nH]1	-13%[46.1 µM]	.	?	7%	-4%	.
Clc1ccc(-c2csc(NNC3=NCCCCC3)n2)cc1	?	18	?	-10%	-1%	26*
CCOc1ccc(S(=O)(=O)/N=C(/Nc2ccc(OC)cc2)c2ccccc2)cc1	?	8	-3%	-13%	-25%	13
O=c1[nH]c2ccccc2nc1-c1cccs1	2%	120*	13%	.	.	43*
CCOC(=O)C(C)N1C(=O)S/C(=C/c2cc(C)n(-c3ccccn3)c2C)C1=O (centres undefined)	5%	114*	?	-8%	-15%	31*
CC1CC(=O)C2=C(C1)OC(N)=C(C#N)C2c1coc2ccccc2c1=O (centres undefined)	-2%	10	-5%	.	.	5
CCN1CCN(c2ccc(S(=O)(=O)N3CCCCC3)cc2NC(=O)c2cccc(C(F)(F)F)c2)CC1	-2%[46.1 µM]	.	?	-23%	-8%	.
Cc1nn(CC(O)c2ccccc2)c(C)c1Br (centres undefined)	14%	-11	3%	.	.	13
CC/C(=N\Nc1ccccc1)c1c(O)n(C)c(=O)n(C)c1=O	-1%	-6	0%	-20%	-1%	-8
CCn1ncc([N+](=O)[O-])c1C(=O)n1nc(C)cc1C	?	112*	?	-6%	-14%	45*
COC(=O)CSc1nc2cc3c(cc2cc1C)OCO3	-1%	55*	-9%	-22%	-3%	27*
CCc1ccc(C(=O)COC(=O)c2nn(C)c(=O)c3ccccc23)cc1	8%	4	19%	-15%	-8%	8
COc1ccccc1N1CCN(c2ncnc3onc(C)c23)CC1	-3%[46.1 µM]	.	.	-4%	-22%	.
COc1cccc(CN2CC(C(=O)N3CCOCC3)CCC2=O)c1 (centres undefined)	.	66*	.	.	.	46*
Cc1cc(C)c2c(N)c(C(=O)N/N=C/c3ccccc3)sc2n1	.	121*	.	.	.	59*
O=C(NCc1nc2ccccc2[nH]1)c1ccc([N+](=O)[O-])cc1	.	-5	.	.	.	-4
Cc1cc2nc(N3CCC(NC(C)c4nc(-c5ccccn5)no4)CC3)nc(C)c2cc1C (centres undefined)	.	.	.	-13%	-17%	.
COC(=O)c1ccc(CNC(=O)COC(=O)c2cccs2)cc1	-1%[46.1 µM]	.	23%	7%	-12%	.

Bioassay records from PubChem.
